PubChem BioAssay (NCI)
About 79,000 compounds went through this panel and 15% of them were active in at least one assay; those are over-represented in the sample as a whole. Activity calls are given as the source filed them. Rule as the data show it: active = growth inhibition above about 70%; inactive = the rest.

Test: NCI Yeast Anticancer Drug Screen. Data for the cln2 rad14 strain (AID 165);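 also: 0% = growth equal to vehicle treated cultures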
Conditions: S. cerevisiae cln2 rad14 strain, at 50.0 µM, stronger effect = higher value
Method in brief: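 cln2 rad14 yeast strain; compound exposure; growth inhibition read vs vehicle controls.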
With CCCn1c(C)nc2c(N)cc(C)cc21 the growth inhibition was -44.5% (inactive). In the case of CCOC(=O)Nc1cccc(Cl)c1, the growth inhibition is reported as 9.65% (inactive). For CCC[CH2][Ge]([CH2]CCC)([CH2]CCC)[n]1ccc2ccccc21, the growth inhibition was 20.3% (inactive). In the case of CC(C)C(C(=O)O)N(CC1(O)OCC(O)C(O)C1O)N=O (stereo not given), the growth inhibition is reported as 0.1% (inactive). For COc1ccc(C2(C)OCCCC2([NH-])C[NH-])cc1.[Cl][Pt+2][Cl] (stereo not given), the growth inhibition was 21.6% (inactive). For CCCC#CCN(C(C)C)C(C)C, the growth inhibition was 29.2% (inactive). In the case of Cc1ccc(SCC(CF)OCn2cc(F)c(=O)[nH]c2=O)cc1 (stereo not given), the growth inhibition is reported as -22.2% (inactive). For Nc1nc(Cc2ccccc2)c(-c2ccccc2)c(-c2nc(N)nc(Cc3ccccc3)c2-c2ccccc2)n1, the growth inhibition was -5.15% (inactive). For O=C1Oc2ccccc2C(=O)Oc2ccccc2C(=O)Oc2ccccc2C(=O)Oc2ccccc21, the growth inhibition was -8.25% (inactive). For O=C1OI(=O)(O)c2ccccc21 (stereo not given), the growth inhibition was -36.6% (inactive). For O=C(COc1ccccc1)OC1CCCCC1C1CCCCC1 (stereo not given), the growth inhibition was 21.5% (inactive). With O=C(O)c1ccc2sc3ccccc3c(=O)c2c1 the growth inhibition was -21.2% (inactive). In the case of COc1ccccc1NC(=O)C(/C=N/C(N)=S)=C(\C)O, the growth inhibition is reported as 7.6% (inactive). In the case of CCOC(=O)N[C@@H]1C(CC(=O)OC)O[C@H]2OC(C)(C)O[C@H]21 (stereo not given in full), the growth inhibition is reported as 7.4% (inactive). In the case of CN1CCN(C(=O)/C(=C/c2ccccc2)NC(=O)c2ccccc2)CC1, the growth inhibition is reported as -12.7% (inactive). With CC(c1ccccc1)C(C)c1ccccc1 (stereo not given) the growth inhibition was -72.5% (inactive). In the case of c1ccc(N=C2CCCCCC2)cc1, the growth inhibition is reported as 7.15% (inactive). In the case of CCCC(=O)C(C)(C)C, the growth inhibition is reported as -41.5% (inactive). For C=CC(=O)OCCOCCOC, the growth inhibition was -5% (inactive). With CN(C)S(=O)(=O)C(C(N)=O)c1ccccc1 (stereo not given) the growth inhibition was -14.9% (inactive). In the case of O=c1oc2ccccc2c2ccccc12, the growth inhibition is reported as -5.95% (inactive). For CS(=O)(=O)CCC(Nc1ccc([N+](=O)[O-])cc1[N+](=O)[O-])C(=O)O (stereo not given), the growth inhibition was 4.25% (inactive). In the case of NC(CSC(c1ccccc1)(c1ccccc1)c1ccc(C(=O)O)cc1)C(=O)O (stereo not given), the growth inhibition is reported as 15.5% (inactive). In the case of Brc1cc(Br)c2c(c1)CN(C1CCCCC1)CO2 (tested in a mixture with another compound), the growth inhibition is reported as -18.9% (inactive). For Cc1n(CC(=O)c2ccccc2)nc2sc(N)n[n+]12, the growth inhibition was -18.2% (inactive). With COc1ccc(NC(=O)C(=O)Cc2nc3ccc([N+](=O)[O-])cc3[nH]c2=O)c(OC)c1 the growth inhibition was 3.95% (inactive). In the case of COC(=O)CCc1cc(=O)oc2c3c(cc(OC)c12)OC1OC(=O)CC31 (stereo not given), the growth inhibition is reported as 6.4% (inactive). For O=C1C2C3(CCl)C1C23CCl (stereo not given), the growth inhibition was 10.4% (inactive). For N#Cc1cn(Cc2ccccc2)c2ccccc2c1=O, the growth inhibition was 47.9% (inactive). With O=[N+]([O-])c1cc(C(F)(F)F)ccc1F the growth inhibition was -25.8% (inactive). With CCOC(=O)Cc1cccnc1N the growth inhibition was -3.9% (inactive). For CN1CCCC2[C@@H]3CCC4=C(O)C(=O)CC[C@]4(C)C3CC[C@@]21C (stereo not given in full), the growth inhibition was 22.1% (inactive). With c1ccc(B2OCC(C3OB(c4ccccc4)OC4COB(c5ccccc5)OC43)O2)cc1 (stereo not given) the growth inhibition was -30.9% (inactive). In the case of COc1ccc(/C=C2/SC(=Nc3ccccc3)N(NC(=O)Cc3ccccc3)C2=O)cc1, the growth inhibition is reported as -16.6% (inactive). For O=C(CC(=O)N(C(=O)/C=C\c1ccccc1)c1ccc(Cl)cc1)N1N=C(c2ccccc2)C(N=Nc2cccc([N+](=O)[O-])c2)C1=O (stereo not given), the growth inhibition was 1.75% (inactive). With OCc1ccccc1O the growth inhibition was 25.8% (inactive). For CCN(CC)CCSc1cc(C)c2ccc(N)nc2n1, the growth inhibition was 15.1% (inactive). In the case of CC(CN(C)C)C(=O)c1ccccc1C(=O)O (stereo not given), the growth inhibition is reported as -35.2% (inactive). For CC(C)c1ccc(C(=O)OCCBr)cc1, the growth inhibition was -3.1% (inactive). With O=C1/C(=C/c2ccccc2)CCCC/C1=C\c1ccccc1 the growth inhibition was -1.9% (inactive).

Test: NCI Yeast Anticancer Drug Screen. Data for the bub3 strain (AID 167)
Conditions: S. cerevisiae bub3 mutant strain, at 50.0 µM, stronger effect = higher value
Method in brief: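 Growth of a checkpoint-deficient yeast mutant is measured after compound exposure. Values represent inhibition relative to vehicle.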
With CCCn1c(C)nc2c(N)cc(C)cc21 the growth inhibition was -1.5% (inactive). In the case of CCOC(=O)Nc1cccc(Cl)c1, the growth inhibition is reported as -7.35% (inactive). In the case of CCC[CH2][Ge]([CH2]CCC)([CH2]CCC)[n]1ccc2ccccc21, the growth inhibition is reported as 45.9% (inactive). For CC(C)C(C(=O)O)N(CC1(O)OCC(O)C(O)C1O)N=O (stereo not given), the growth inhibition was -11.1% (inactive). For COc1ccc(C2(C)OCCCC2([NH-])C[NH-])cc1.[Cl][Pt+2][Cl] (stereo not given), the growth inhibition was -0.4% (inactive). With CCCC#CCN(C(C)C)C(C)C the growth inhibition was -5.25% (inactive). For Cc1ccc(SCC(CF)OCn2cc(F)c(=O)[nH]c2=O)cc1 (stereo not given), the growth inhibition was 1.95% (inactive). For Nc1nc(Cc2ccccc2)c(-c2ccccc2)c(-c2nc(N)nc(Cc3ccccc3)c2-c2ccccc2)n1, the growth inhibition was -5.2% (inactive). In the case of O=C1Oc2ccccc2C(=O)Oc2ccccc2C(=O)Oc2ccccc2C(=O)Oc2ccccc21, the growth inhibition is reported as -22.1% (inactive). For O=C1OI(=O)(O)c2ccccc21 (stereo not given), the growth inhibition was 5.2% (inactive). With O=C(COc1ccccc1)OC1CCCCC1C1CCCCC1 (stereo not given) the growth inhibition was 2.6% (inactive). With O=C(O)c1ccc2sc3ccccc3c(=O)c2c1 the growth inhibition was 21.7% (inactive). For COc1ccccc1NC(=O)C(/C=N/C(N)=S)=C(\C)O, the growth inhibition was -3.65% (inactive). For CCOC(=O)N[C@@H]1C(CC(=O)OC)O[C@H]2OC(C)(C)O[C@H]21 (stereo not given in full), the growth inhibition was -9.55% (inactive). For CN1CCN(C(=O)/C(=C/c2ccccc2)NC(=O)c2ccccc2)CC1, the growth inhibition was 0.1% (inactive). With CC(c1ccccc1)C(C)c1ccccc1 (stereo not given) the growth inhibition was 7.6% (inactive). With c1ccc(N=C2CCCCCC2)cc1 the growth inhibition was -9.25% (inactive). For CCCC(=O)C(C)(C)C, the growth inhibition was -22.1% (inactive). For C=CC(=O)OCCOCCOC, the growth inhibition was -18.6% (inactive). For CN(C)S(=O)(=O)C(C(N)=O)c1ccccc1 (stereo not given), the growth inhibition was 7.65% (inactive). For O=c1oc2ccccc2c2ccccc12, the growth inhibition was 1.25% (inactive). With CS(=O)(=O)CCC(Nc1ccc([N+](=O)[O-])cc1[N+](=O)[O-])C(=O)O (stereo not given) the growth inhibition was 5.6% (inactive). For NC(CSC(c1ccccc1)(c1ccccc1)c1ccc(C(=O)O)cc1)C(=O)O (stereo not given), the growth inhibition was 2.2% (inactive). With Brc1cc(Br)c2c(c1)CN(C1CCCCC1)CO2 (tested in a mixture with another compound) the growth inhibition was -1.6% (inactive). For Cc1n(CC(=O)c2ccccc2)nc2sc(N)n[n+]12, the growth inhibition was -14.8% (inactive). In the case of COc1ccc(NC(=O)C(=O)Cc2nc3ccc([N+](=O)[O-])cc3[nH]c2=O)c(OC)c1, the growth inhibition is reported as 6.15% (inactive). For COC(=O)CCc1cc(=O)oc2c3c(cc(OC)c12)OC1OC(=O)CC31 (stereo not given), the growth inhibition was -20.1% (inactive). In the case of O=C1C2C3(CCl)C1C23CCl (stereo not given), the growth inhibition is reported as 18.2% (inactive). In the case of N#Cc1cn(Cc2ccccc2)c2ccccc2c1=O, the growth inhibition is reported as 7.3% (inactive). With O=[N+]([O-])c1cc(C(F)(F)F)ccc1F the growth inhibition was -12.4% (inactive). For CCOC(=O)Cc1cccnc1N, the growth inhibition was 1% (inactive). In the case of CN1CCCC2[C@@H]3CCC4=C(O)C(=O)CC[C@]4(C)C3CC[C@@]21C (stereo not given in full), the growth inhibition is reported as 0.85% (inactive). In the case of c1ccc(B2OCC(C3OB(c4ccccc4)OC4COB(c5ccccc5)OC43)O2)cc1 (stereo not given), the growth inhibition is reported as -23.2% (inactive). For COc1ccc(/C=C2/SC(=Nc3ccccc3)N(NC(=O)Cc3ccccc3)C2=O)cc1, the growth inhibition was -26.6% (inactive). With O=C(CC(=O)N(C(=O)/C=C\c1ccccc1)c1ccc(Cl)cc1)N1N=C(c2ccccc2)C(N=Nc2cccc([N+](=O)[O-])c2)C1=O (stereo not given) the growth inhibition was 14.7% (inactive). In the case of OCc1ccccc1O, the growth inhibition is reported as -0.7% (inactive). In the case of CCN(CC)CCSc1cc(C)c2ccc(N)nc2n1, the growth inhibition is reported as 8.6% (inactive). With CC(CN(C)C)C(=O)c1ccccc1C(=O)O (stereo not given) the growth inhibition was -2.05% (inactive). In the case of CC(C)c1ccc(C(=O)OCCBr)cc1, the growth inhibition is reported as 1.7% (inactive). In the case of O=C1/C(=C/c2ccccc2)CCCC/C1=C\c1ccccc1, the growth inhibition is reported as 9.75% (inactive).
